Only some compounds are listed: those with a hit (about 4.6% of all), similar ones and a draw of the others.
TRHR ag – TRH receptor (human) agonism | 360,000 compounds, 0.18% hits | AID 493084 | activation, % at 2 µM | P34981 | TRHR cells, calcium flux fluo-8, FDSS agonist mode; note: 0% is about no effect
Target sequence (P34981 whole entry, looked up): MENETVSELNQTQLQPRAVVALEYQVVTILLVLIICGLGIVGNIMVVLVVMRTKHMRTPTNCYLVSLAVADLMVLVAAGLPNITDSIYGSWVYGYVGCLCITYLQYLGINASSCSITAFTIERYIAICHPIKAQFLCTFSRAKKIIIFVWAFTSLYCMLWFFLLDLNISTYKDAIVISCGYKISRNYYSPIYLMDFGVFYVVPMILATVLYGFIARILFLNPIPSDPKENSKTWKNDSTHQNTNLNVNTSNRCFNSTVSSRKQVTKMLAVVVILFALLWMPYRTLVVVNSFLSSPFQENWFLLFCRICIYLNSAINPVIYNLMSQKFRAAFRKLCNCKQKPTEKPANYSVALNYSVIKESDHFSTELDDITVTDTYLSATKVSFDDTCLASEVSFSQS
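In this calcium-flux screen, cells bearing human TRHR are dye-loaded with fluo-8, baselined for 10 cycles, then exposed to library compounds; positive kinetic calcium responses during the agonist phase mark hits, with TRH as control.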
D1 PAM – human D1 dopamine receptor positive modulation. HEK293 TREx D1 cells, calcium flux, dopamine EC20 potentiation. potentiation, % at 10 µM. 360,000 compounds, 0.036% hits. AID 504651; in the data active = potentiation above about 30%; note: 0% is about no effect
TRHR enhancer – TRH receptor (human) allosteric enhancement | TRHR cells, fluo-8 calcium fluorescence, EC20 TRH enhancement | enhancement, % at 2 µM | 360,000 compounds, 0.66% hits; in the data active = enhancement above about 30%; note: 0% is about no effect
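TRHR-expressing cells loaded with fluo-8 calcium dye were read kinetically (ex 480/em 530) during compound addition, then stimulated with an EC20 of TRH (10 nM final). Enhancement of the Gq-mediated intracellular calcium response was scored.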
Epigenetic reg – derepresses silenced GFP reporter in murine cells; Potency, µM (highest dose often 53.9 µM), without a hit: at the top dose GFP activation, usual class: activators; 280,000 compounds, 0.2% hits; AID 1865; murine LDR cells, GFP reporter derepression, 30 h; active = well fitted activation curve with a large enough effect; note: potency is the fitted concentration of half-maximal effect; % of control where 0% means no effect; nearly all actives have a fitted effect of over 60% in size
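Reporter derepression read as number of fluorescent GFP-positive objects, 20-120 um in size, counted by laser-scanning cytometer. Mouse LDR line with an epigenetically silenced CMV-GFP locus; compound incubation 30 h, 37 C.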
D1 ag – activates the human D1 dopamine receptor; 360,000 compounds, 1% hits; P21728; activation, % at 2 µM; AID 504660; HEK293 T-REx D1 cells, calcium flux, agonist mode; note: 0% is about no effect
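Tetracycline-induced HEK293 TREx D1 cells, force-coupled to calcium signalling, were dye-loaded with a no-wash calcium kit. Compound was pin-added after a 10 s baseline. Fluorescence was read kinetically at 1 cycle/s for 180 s, with calcium rises flagged as agonism.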
D1 antag – human D1 dopamine receptor antagonism | HEK293 TREx D1 cells, calcium flux, dopamine EC80; active compounds read low | activity change, negative = inhibition, % at 10 µM | P21728 | 360,000 compounds, 3.2% hits; in the data active = activity change below about -30%; note: % is set by controls: 0 for no effect and ±100 for the full control effect
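After overnight tetracycline induction at 30 C, force-coupled D1 HEK293 cells took up a no-wash calcium dye at room temperature. Compounds were added and monitored 180 s, and the response to EC80 dopamine was then recorded.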
* hit, by the source's call. Cut-off read from the data, not from the text of the source, unless noted: active = activation above about 30%; inactive = the rest.

How did COc1ccc(CNc2nc(-c3ccc(OC)cc3)cc(C(F)(F)F)n2)cc1 do in these assays?
TRHR ag: 2; D1 PAM: 1; TRHR enhancer: -5; Epigenetic reg: 0%; D1 ag: 22; D1 antag: -1

How did CCOC(=O)c1[nH]c(C)c(CCC(=O)N2CCN(c3cccc(C)c3C)CC2)c1C do in these assays?
TRHR ag: -1; D1 PAM: -2; TRHR enhancer: 0; Epigenetic reg: 8%; D1 ag: 2; D1 antag: -7

How did CC(C)COC(=O)c1ccccc1N1C(=O)C2C3CCC(C3)C2C1=O (centres undefined) do in these assays?
TRHR ag: 0; D1 PAM: -7; TRHR enhancer: 2; Epigenetic reg: 3%; D1 ag: 1; D1 antag: -13

Results for CC1CN(C(=O)N2c3ccccc3Sc3ccccc32)CC(C)O1 (centres undefined) ?
TRHR ag: 1; D1 PAM: -14; TRHR enhancer: 2; Epigenetic reg: -2%; D1 ag: 2; D1 antag: -33*

How did CCOC(=O)C1=NN(C(=O)c2ccc(OC)cc2)C(O)(c2ccc(Cl)cc2)C1 (centres undefined) do in these assays?
TRHR ag: 14; D1 PAM: -4; TRHR enhancer: -2; Epigenetic reg: 2%; D1 ag: 128*; D1 antag: -27

What do the screens show for `COc1ccc(C2OC3C(CO)OC(n4cnc5c(=O)[nH]c(N)nc54)C3O2)cc1` (centres undefined)?
Epigenetic reg: -1%

How did NC(=O)c1ccccc1 do in these assays?
TRHR ag: 0; D1 PAM: -10; TRHR enhancer: 5; Epigenetic reg: 4%; D1 ag: 2; D1 antag: -99*

What do the screens show for `O=S(=O)(c1ccc(-n2cnnn2)cc1)N1CCN(c2cccc(Cl)c2)CC1`?
TRHR ag: 0; D1 PAM: -1; TRHR enhancer: -2; Epigenetic reg: 0%; D1 ag: -1; D1 antag: -5

Results for O=C(c1cc2c(s1)-c1ccccc1OC2)N1CCN(c2ccc(F)cc2)CC1 ?
TRHR ag: 0; D1 PAM: -1; TRHR enhancer: 2; Epigenetic reg: 3%; D1 ag: 2; D1 antag: 4

How did CN1C(=O)c2cccc3c(Cl)ccc(c23)C1=O do in these assays?
TRHR ag: 0; D1 PAM: 1; TRHR enhancer: -2; Epigenetic reg: 0%; D1 ag: 3; D1 antag: 3

Results for O=[N+]([O-])c1ccc(N2CCN(C(=S)Nc3ccccc3)CC2)cc1 ?
TRHR ag: 1; D1 PAM: -4; TRHR enhancer: -5; Epigenetic reg: 0%; D1 ag: 17; D1 antag: -14

How did CC1CCCCN1S(=O)(=O)c1cc2c3c(c1)CC(=O)N3CCC2 (centres undefined) do in these assays?
TRHR ag: 0; D1 PAM: 1; TRHR enhancer: 32*; Epigenetic reg: 5%; D1 ag: -1

What do the screens show for `C=CCOC(=O)C1=C(C)NC(SCC(=O)Nc2nccs2)=C(C#N)C1c1ccc(Cl)cc1` (centres undefined)?
TRHR ag: 0; D1 PAM: -14; TRHR enhancer: 2; Epigenetic reg: -1%; D1 ag: 1; D1 antag: -70*

How did COc1ccc(C)cc1NC(=O)CC1NCCNC1=O (centres undefined) do in these assays?
TRHR ag: 1; D1 PAM: -2; TRHR enhancer: 1; Epigenetic reg: -1%; D1 ag: -1; D1 antag: 12

What do the screens show for `O=C(O)CSc1nc2ccc(NC(=O)COc3ccc(Cl)cc3)cc2s1`?
TRHR ag: 1; D1 PAM: -1; TRHR enhancer: -3; Epigenetic reg: -2%; D1 ag: -1; D1 antag: -24

How did CC(=O)COC(=O)C1CCN(S(=O)(=O)c2cc([N+](=O)[O-])ccc2Cl)CC1 do in these assays?
TRHR ag: 0; D1 PAM: -4; TRHR enhancer: -2; Epigenetic reg: -2%; D1 ag: 4; D1 antag: -19

Results for O=C1c2ccccc2C(=O)N1CCCCON1C(=O)c2ccccc2C1=O ?
TRHR ag: 0; D1 PAM: -4; TRHR enhancer: -1; Epigenetic reg: 1%; D1 ag: 5; D1 antag: -36*

How did O=C(NC1CCCC1)c1ccc2c(=O)n(Cc3ccccc3)c(SCc3ccc([N+](=O)[O-])cc3)nc2c1 do in these assays?
TRHR ag: 0; D1 PAM: -2; TRHR enhancer: -1; Epigenetic reg: 1%; D1 ag: 1; D1 antag: 15

How did CC(=O)Nc1ccccc1-c1nc2ccccc2n(C(C)C(=O)c2ccc(C)c(C)c2)c1=O (centres undefined) do in these assays?
TRHR ag: -1; D1 PAM: -1; TRHR enhancer: -5; Epigenetic reg: -2%; D1 ag: 51*; D1 antag: -3

How did COc1cc(CNCCc2c[nH]c3ccccc23)cc(Cl)c1OCC(N)=O do in these assays?
TRHR ag: 3; D1 PAM: -2; TRHR enhancer: 2; Epigenetic reg: 0%; D1 ag: 12; D1 antag: -31*

What do the screens show for `CC(C)(C)OC(=O)NCCc1nnc(SCc2ccccc2Cl)o1`?
TRHR ag: 0; D1 PAM: -5; TRHR enhancer: 2; Epigenetic reg: 4%; D1 ag: 5; D1 antag: -30*

What do the screens show for `CNc1nc(Sc2cccc(C(F)(F)F)c2)cc(C(F)(F)F)n1`?
TRHR ag: 1; D1 PAM: -6; TRHR enhancer: 2; Epigenetic reg: -1%; D1 ag: 1; D1 antag: 17

Results for O=[S+]([O-])(c1c(F)cccc1F)N1CCN([S+](=O)([O-])c2cccc3nonc23)CC1 ?
TRHR ag: 1; D1 PAM: -1; TRHR enhancer: -4; D1 ag: 1; D1 antag: 3

Results for Cc1ccc(C(=O)COC(=O)c2cc(-c3ccccc3)nc3ccccc23)cc1C ?
TRHR ag: 1; D1 PAM: -2; TRHR enhancer: -4; Epigenetic reg: -1%; D1 ag: 7; D1 antag: 6

Results for Cc1ccc(C(=O)N2CCN(c3ccc(N4CCOCC4)nn3)CC2)cc1 ?
TRHR ag: 0; D1 PAM: -11; TRHR enhancer: 4; D1 ag: 1; D1 antag: -32*

How did COc1ccc(Br)c2c1-c1nc(NC(=O)c3ccccc3SC)sc1C2 do in these assays?
TRHR ag: -1; D1 PAM: -8; TRHR enhancer: -9; Epigenetic reg: -2%; D1 ag: -1; D1 antag: -36*

How did C=C(C)COc1ccc(-c2[nH]ncc2Oc2cccc(OC)c2)c(O)c1 do in these assays?
TRHR ag: 0; D1 PAM: -4; TRHR enhancer: 2; Epigenetic reg: 3%; D1 ag: 5; D1 antag: -39*

Source: PubChem BioAssay
